From PubChem BioAssay come the findings set out here.

The nature of assay [1]: inhibitors of TNFa-induced NFkB p65 translocation, primary screen, imaging, HUVEC, MLSMR starter and 10KST1 sets (AID 438;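 active = inhibition above 20% together with a positive visual image hit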;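 note: compound added about 3h40 before a 20 min TNFalpha stimulation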;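 for inhibition: signal is the nuclear over cytoplasmic p65 intensity ratio per well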). Particulars: HUVEC TNFa-induced p65 nuclear translocation; cell count: measured here: nuclei count (cytotoxicity indicator), at 2.08 µM; inhibition: at 2 µM, stronger effect = higher value, 0% TNFa-plus-vehicle, 100% no-TNFa wells.
Assay [2] can be described thus: inhibitors of mutant huntingtin aggregation, primary screen, imaging, exon1htt(103Q)mCFP cells, high-content imaging (AID 483;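 active = visual image review flags a hit and inhibition of aggregation exceeds 20%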;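 note: compound exposure lasted 3 days before fixation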;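 for nuclei count: percent of the per-plate median nuclei count of sample wells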). Particulars: exon1htt(103Q)mCFP cell line, aggregate imaging, at 2 µM; inhibition of aggregation: stronger effect = higher value; nuclei count: measured here: cell count, toxicity.
Assay [3] can be described thus: inhibitors of E-selectin induction by TNFa, primary screen, imaging, HUVEC, immunofluorescence, MLSMR starter and 10KST1 sets (AID 487;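 active = visually confirmed hit in the image check and inhibition above 20%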;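 for inhibition: signal is fraction of cell area covered by stained E-selectin grains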;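 for nuclei count: 100% = median nuclei count of all wells on the same plate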). To be noted: HUVEC TNFalpha-induced E-selectin immunofluorescence imaging, at 2 µM; inhibition: stronger effect = higher value; nuclei count: measured here: cell number, toxicity.
The target in assay [4] is Voltage-gated potassium channel subunit beta-2 (Rattus norvegicus) (UniProt P62483). Nature of the assay: KvBeta enzyme negative modulators, primary screen, biochemical, NADPH fluorescence (AID 622;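 active = fluorescence slope higher than the sample average by over 3 SD, cut at about -0.22 in these data, passing the limit was not always enough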;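 note: slope of raw intensity against log time taken from 70 to 1610 s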). Particulars: recombinant KvBeta, 4-cyanobenzaldehyde reduction, at 10 µM, stronger effect = higher value.
Sequence of Voltage-gated potassium channel subunit beta-2 (Rattus norvegicus) (P62483 whole entry, looked up): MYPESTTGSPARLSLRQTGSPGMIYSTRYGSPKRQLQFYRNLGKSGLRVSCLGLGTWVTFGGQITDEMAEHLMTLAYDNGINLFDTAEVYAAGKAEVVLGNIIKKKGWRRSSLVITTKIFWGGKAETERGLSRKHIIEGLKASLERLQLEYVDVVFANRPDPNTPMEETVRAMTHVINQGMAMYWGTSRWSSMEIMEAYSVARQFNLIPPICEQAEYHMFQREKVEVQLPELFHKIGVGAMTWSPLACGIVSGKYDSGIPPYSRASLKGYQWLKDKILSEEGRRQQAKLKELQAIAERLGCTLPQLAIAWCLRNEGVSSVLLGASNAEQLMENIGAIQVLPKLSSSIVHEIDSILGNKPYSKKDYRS
Assay [5] has the same target. Nature of the assay: KvBeta positive modulators, primary screen, biochemical, NADPH fluorescence (AID 623;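 active = NADPH fluorescence slope more negative than the mean of all samples by about 3 SD, 99.7% confidence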;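 note: fluorescence intensity change per second fitted from 20 to 320 s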). Particulars: Recombinant KvBeta, NADPH fluorescence decrease slope, 10 min; at 10 µM; stronger effect = lower value.
The target of assay [6] is Alpha-2C adrenergic receptor (Homo sapiens) (UniProt P18825). Put plainly: modulators of alpha2C/GIRK thallium flux, primary screen, cell-based, HEK293 alpha2C/GIRK1/2 (AID 624;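 active = fluorescence slope after compound addition differing from the mean of all screened samples at 99.7% confidence, in either direction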;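 note: slope of fluorescence ratio to pre-addition baseline per second over 15 to 24 s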). Particulars: thallium flux BTC fluorescence, at 10 µM, actives lie on both sides.
Sequence of Alpha-2C adrenergic receptor (Homo sapiens) (P18825 whole entry, looked up): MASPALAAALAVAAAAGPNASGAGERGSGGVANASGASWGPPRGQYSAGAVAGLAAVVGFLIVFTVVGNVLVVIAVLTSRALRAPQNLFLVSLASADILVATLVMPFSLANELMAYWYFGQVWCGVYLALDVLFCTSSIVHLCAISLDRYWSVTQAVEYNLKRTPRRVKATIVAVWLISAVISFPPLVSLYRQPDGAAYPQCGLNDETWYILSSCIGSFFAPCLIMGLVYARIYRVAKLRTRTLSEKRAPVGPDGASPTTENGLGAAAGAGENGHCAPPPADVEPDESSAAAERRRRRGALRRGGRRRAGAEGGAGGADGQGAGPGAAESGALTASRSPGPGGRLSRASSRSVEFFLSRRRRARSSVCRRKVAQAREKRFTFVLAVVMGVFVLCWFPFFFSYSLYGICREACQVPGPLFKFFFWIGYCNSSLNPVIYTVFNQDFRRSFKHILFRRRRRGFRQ
Assay [7] in a line: inhibitors of Sendai virus-induced IRF3 signaling, primary screen, TLR/RLR signaling modifier project, cell-based, Sendai virus stimulus, luciferase, 10K MLSCN set (AID 602276).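 Note: firefly luciferase from ISG56 promoter only with Renilla not read in this screen; 0% = Sendai virus plus DMSO and 100% = medium plus DMSO without virus.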 Particulars: HEK293 RL24 IRF3 luciferase reporter, at 10 µM, stronger effect = higher value.
Assay [8] is described as follows: inhibitors of poly I:C-induced TLR3 signaling, primary screen, cell-based, poly I:C stimulus, luciferase, 10K MLSCN set (AID 602277;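 active = inhibition of the reporter signal at or above 50%; inactive = inhibition below 50%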). Particulars: HEK293-TLR3 RL24 IRF3 luciferase reporter, at 10 µM, stronger effect = higher value. (In a reporter assay the amount or activity of a reporter protein is the signal.)

Calls of active or inactive are those of the source.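 Rule for the calls, unless noted: active = inhibition at or above 50% at 10 µM; inactive = inhibition below 50%.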

As for `CCOc1ccc2nc(NC(=O)C3CCCN(S(=O)(=O)c4c(C)noc4C)C3)sc2c1` (centres undefined), in assay [1], the cell count is 674. For the same molecule, the inhibition – broadly, the change of the read-out against control, counted positive when it falls – in assay [1] is -4% (inactive); in assay [3] it was -7.3% (inactive); in assay [7], -4.49% (inactive); in assay [8], -47.9% (inactive). The inhibition of aggregation in assay [2] is -0.7% (inactive). The nuclei count in assay [2] worked out at 108%; in assay [3] it was 114%. Further, the fluorescence slope in assay [4] is -0.592 (inactive). Moreover, the NADPH fluorescence slope in assay [5] is -1.1e-05 (inactive). Besides, the slope in assay [6] was 0.00699 (inactive).
As to `Cc1[nH]nc2c1C(=O)CCC2`, the cell count in assay [1] came to 639. Besides, the inhibition in assay [1] is 10.7% (inactive); in assay [3] it was 14.9% (inactive); in assay [7], -1.33% (inactive); in assay [8], 0.12% (inactive). In addition, in assay [2], the inhibition of aggregation is 27.4% (inactive). The nuclei count in assay [2] was 96.1%; in assay [3] it was 95.1%. Besides, the fluorescence slope in assay [4] is -0.366 (inactive). Moreover, the NADPH fluorescence slope in assay [5] is -3.1e-05 (inactive). Besides, the slope in assay [6] is 0.00524 (inactive).
As for `CCCCn1nnc(NC(=O)Cc2ccc(Cl)cc2)n1`, the cell count in assay [1] amounted to 618. Besides, the inhibition in assay [1] is 7.7% (inactive); in assay [3] it was -66% (inactive); in assay [7], 1.51% (inactive); in assay [8], 19.5% (inactive). The inhibition of aggregation in assay [2] was 23.9% (inactive). Also, the figures for the nuclei count in assay [2] and in assay [3] were 91.6% and 106%, respectively. In addition, in assay [4], the fluorescence slope was -0.44 (inactive). Further, the NADPH fluorescence slope in assay [5] is -6.8e-05 (inactive). The slope in assay [6] is 0.00393 (inactive).
Take `O=S(=O)(Nc1cccnc1)c1cc(Cl)ccc1Cl`: in assay [1], the cell count is 395. Besides, the inhibition in assay [1] was 2.5% (inactive); in assay [3], 26.2% (inactive); in assay [7], 23.6% (inactive); in assay [8], 7.22% (inactive). The inhibition of aggregation in assay [2] is 6.1% (inactive). Further, the nuclei count in assay [2] came out at 99.9%; in assay [3] it was 115%. Moreover, the fluorescence slope in assay [4] is -0.286 (inactive). Besides, the NADPH fluorescence slope in assay [5] is 2e-06 (inactive). For the same molecule, the slope in assay [6] is 0.00524 (inactive).
With `CCOC(=O)N1CCC(NC(=O)c2ccc3c(c2)sc2nc(-c4cccc(OC)c4)cn23)CC1`, the cell count in assay [1] was 415. For the same molecule, the inhibition in assay [1] was 8% (inactive); in assay [3] it was -3.7% (inactive); in assay [7], -22.7% (inactive); in assay [8], -70.4% (inactive). Besides, the inhibition of aggregation in assay [2] was 8.8% (inactive). For the same molecule, the nuclei count came to 93.6% in assay [2] and 108% in assay [3]. Further, the fluorescence slope in assay [4] is -0.485 (inactive). The NADPH fluorescence slope in assay [5] was -2.7e-05 (inactive). Moreover, the slope in assay [6] is 0.00825 (inactive).
`N#CC(C(=O)NCCc1ccccc1)c1nc2ccccc2nc1N1CCOCC1` (centres undefined): in assay [1], the cell count amounted to 389. Besides, the inhibition is 5.7% (inactive) in assay [1], -176% (inactive) in assay [3], -27.6% (inactive) in assay [7] and -40.4% (inactive) in assay [8]. Also, the inhibition of aggregation in assay [2] was -43.6% (inactive). Also, the results for the nuclei count in assay [2] and in assay [3] were 103% and 118%, respectively. For the same molecule, in assay [4], the fluorescence slope is -0.401 (inactive). For the same molecule, the NADPH fluorescence slope in assay [5] is -2e-05 (inactive). In assay [6], the slope is 0.00348 (inactive).
As for `CCOc1ncccc1C(=O)OCC(=O)N1CC(=O)Nc2ccccc21`, in assay [1], the cell count was found to be 371. Moreover, the inhibition in assay [1] was 2.2% (inactive); in assay [3], -9.8% (inactive); in assay [7], 7.28% (inactive); in assay [8], 22.7% (inactive). In addition, the inhibition of aggregation in assay [2] is -21.8% (inactive). For the same molecule, the results for the nuclei count in assay [2] and in assay [3] were 102% and 111%, respectively. In addition, the fluorescence slope in assay [4] was -0.486 (inactive). For the same molecule, in assay [5], the NADPH fluorescence slope was 3.8e-06 (inactive). Further, the slope in assay [6] is 0.00558 (inactive).
Consider `O=C1CCNc2cc3ccccc3cc21`, for which the cell count in assay [1] was 356. The inhibition in assay [1] was 2.5% (inactive); in assay [3] it was 24.1% (inactive); in assay [7], 21.5% (inactive); in assay [8] it was 32.3% (inactive). In assay [2], the inhibition of aggregation was 32.4% (inactive). Moreover, the results for the nuclei count in assay [2] and in assay [3] were 80.4% and 99.3%, respectively. In addition, the fluorescence slope in assay [4] was -0.472 (inactive). The NADPH fluorescence slope in assay [5] was -0.000147 (inactive). For the same molecule, the slope in assay [6] was 0.00661 (inactive).
With `Cc1ccc(-c2cc(C(=O)NCCN3CCOCC3)no2)cc1`, the cell count in assay [1] turned out to be 605. Also, the inhibition was 1.9% (inactive) in assay [1], -4% (inactive) in assay [3], -29.5% (inactive) in assay [7] and -36.6% (inactive) in assay [8]. For the same molecule, in assay [2], the inhibition of aggregation was 41.6% (inactive). The nuclei count in assay [2] worked out at 69.9%; in assay [3], 101%. Further, the fluorescence slope in assay [4] is -0.452 (inactive). Besides, in assay [5], the NADPH fluorescence slope is 8.4e-05 (inactive). Further, the slope in assay [6] is 0.0051 (inactive).
For `O=C(NC(C(=O)c1ccccc1)N1CCOCC1)c1cccs1` (centres undefined), in assay [1], the cell count was 629. For the same molecule, the inhibition is -14.3% (inactive) in assay [1], -2.1% (inactive) in assay [3], -18.2% (inactive) in assay [7] and -23.5% (inactive) in assay [8]. Moreover, in assay [2], the inhibition of aggregation is 19.4% (inactive). The results for the nuclei count in assay [2] and in assay [3] were 72.3% and 101%, respectively. Besides, the fluorescence slope in assay [4] was -0.311 (inactive). Further, the NADPH fluorescence slope in assay [5] was -5.7e-05 (inactive). Besides, the slope in assay [6] was 0.00609 (inactive).
Regarding `Cc1ccc(-n2c(Cn3cnc4ccccc43)nnc2SCC(=O)O)cc1`, the cell count in assay [1] was 610. The inhibition in assay [1] was -9.8% (inactive); in assay [3], -26.2% (inactive); in assay [7] it was 15.2% (inactive); in assay [8], 21.8% (inactive). In addition, the inhibition of aggregation in assay [2] was -19.4% (inactive). The figures for the nuclei count in assay [2] and in assay [3] were 108% and 110%, respectively. Besides, the fluorescence slope in assay [4] was -0.437 (inactive). Further, the NADPH fluorescence slope in assay [5] was 1.2e-06 (inactive). Moreover, the slope in assay [6] is 0.00571 (inactive).
`Cc1c(C(=O)OCC(C)C)[nH]c2c1C(=O)CC(c1ccco1)C2` (centres undefined): in assay [1], the cell count stood at 464. Moreover, the inhibition is 8.4% (inactive) in assay [1], -91.9% (inactive) in assay [3], 75.6% (active) in assay [7] and 76.5% (active) in assay [8]. For the same molecule, the inhibition of aggregation in assay [2] was -226% (inactive). The figures for the nuclei count in assay [2] and in assay [3] were 4% and 96.5%, respectively. For the same molecule, the fluorescence slope in assay [4] is -0.492 (inactive). In addition, in assay [5], the NADPH fluorescence slope was -3.2e-07 (inactive). For the same molecule, the slope in assay [6] was 0.00635 (inactive).
In the case of `Cc1ccc(Cc2c(C)nc3c(C(=O)O)cnn3c2C)cc1`, the cell count in assay [1] turned out to be 327. Also, the inhibition is 7.7% (inactive) in assay [1], -4.3% (inactive) in assay [3], 3.97% (inactive) in assay [7] and 19.3% (inactive) in assay [8]. For the same molecule, the inhibition of aggregation in assay [2] is 1.1% (inactive). Moreover, the values for the nuclei count in assay [2] and in assay [3] were 108% and 105%, respectively. Besides, the fluorescence slope in assay [4] was -0.376 (inactive). In assay [5], the NADPH fluorescence slope is -1.4e-05 (inactive). The slope in assay [6] is 0.0026 (inactive).
For the molecule `CC1=C(C)[N+](=O)C2CCCCC2N1[O-]` (centres undefined), the cell count in assay [1] is 705. In addition, the inhibition in assay [1] is 3.9% (inactive); in assay [3], 58% (inactive); in assay [7], -0.132% (inactive); in assay [8], 16.1% (inactive). In addition, the inhibition of aggregation in assay [2] is 13.8% (inactive). In addition, the figures for the nuclei count in assay [2] and in assay [3] were 104% and 86.5%, respectively. The fluorescence slope in assay [4] is -0.368 (inactive). Besides, the NADPH fluorescence slope in assay [5] is -0.000147 (inactive). Besides, the slope in assay [6] was 0.00784 (inactive).
